The subject of one assay is T1, MEK1.
T1 construct: gene MAP2K1
Particulars: concentration: 1 μM, replicates: in singlicate, n = 1.

Another assay concerns T2, MEK2.
T2 construct: gene MAP2K2
Conditions: concentration: 1 μM, replicates: in singlicate; n = 1.

The next assay concerns T3, MEK3.
T3 construct: gene MAP2K3
Conditions: concentration: 1 μM, replicates: in singlicate; n = 1.

In a further assay the test system is T4, MEK4.
T4 construct: gene MAP2K4
Conditions: concentration: 1 μM, replicates: in singlicate, n = 1.

The next assay has as its system T5, MEK5.
T5 construct: gene MAP2K5
Conditions: concentration: 1 μM, replicates: in singlicate; n = 1.

In the next assay the test system is T6, MEK6.
T6 construct: gene MAP2K6
Conditions: concentration: 1 μM, replicates: in singlicate, n = 1.

The subject of the next assay is MELK. Conditions: concentration: 1 μM, replicates: in singlicate, n = 1.
A further assay has as its system MERTK. Particulars: concentration: 1 μM, replicates: in singlicate, n = 1.
For the next assay, the system named is MET. Conditions: concentration: 1 μM, replicates: in singlicate, n = 1.
In a further assay the test system is T7, MINK.
T7 construct: gene MINK1
Particulars: concentration: 1 μM, replicates: in singlicate, n = 1.

For a further assay, the system named is MKK7. Particulars: concentration: 1 μM, replicates: in singlicate, n = 1.
The next assay relates to MKNK1. Conditions: concentration: 1 μM, replicates: in singlicate, n = 1.
In the next assay the test system is MKNK2. Particulars: concentration: 1 μM, replicates: in singlicate, n = 1.
For the next assay, the system named is T8, MLCK.
T8 construct: gene MYLK3
Conditions: concentration: 1 μM, replicates: in singlicate, n = 1.

Another assay concerns T9, MLK1.
T9 construct: gene MAP3K9
Particulars: concentration: 1 μM, replicates: in singlicate, n = 1.

Another assay concerns MLK2. Particulars: concentration: 1 μM, replicates: in singlicate, n = 1.
The next assay has as its system MLK3. Conditions: concentration: 1 μM, replicates: in singlicate, n = 1.
Another assay concerns MRCKA. Conditions: concentration: 1 μM, replicates: in singlicate, n = 1.
The test system of the next assay is T10, MRCKB.
T10 construct: gene CDC42BPB
Conditions: concentration: 1 μM, replicates: in singlicate, n = 1.

Another assay relates to MST1R. Particulars: concentration: 1 μM, replicates: in singlicate, n = 1.

Where “and” joins values, the source holds several entries; their conditions need not be identical. Identical values can stand only once. Like-named read-outs stand apart in the source and are kept apart here.
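Further: KINOMEscan kinase panel screen.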

Consider `O=C(NOCC1CC1)c1ccc(F)c(F)c1Nc1ccc(I)cc1Cl`, for which the “%Inh” value stood at 64% in the assay with MEK1; 47% in the assay on MEK2; 0% in the assay on MEK3; 0% in the assay on MEK4; 0% in the assay on MEK5; 0% in the assay on MEK6. Further, the “%Inh” value with MELK, in the assay on MERTK, in the assay on MET, in the assay on MINK, in the assay with MKK7 and with MKNK1 was 0% each time. Besides, the “%Inh” value in the assay on MKNK2, in the assay with MLCK, in the assay on MLK1, in the assay on MLK2, in the assay on MLK3 and in the assay with MRCKA was 0% throughout. Also, the “%Inh” value in the assay on MRCKB and in the assay on MST1R was 0% in each case.
Regarding `NS(=O)(=O)c1cccc(-c2ccc3ncc(N4CCOCC4)nc3c2)c1` [GSK1535721], the “%Inh” value is given as 11% in the assay with MEK1; 0% in the assay with MEK2; 0% in the assay on MEK3; 23% with MEK4; 16% with MEK5; 4% in the assay with MEK6. The “%Inh” value in the assay on MELK is 17%; with MERTK it was 9%; with MET, 0%; with MINK, 27%; in the assay with MKK7, 16%; in the assay on MKNK1, 0%. The “%Inh” value with MKNK2 is reported as 0%; with MLCK it was 2%; with MLK1, 0%; in the assay with MLK2 it was 27%; with MLK3, 1%; with MRCKA, 0%. The results for the “%Inh” value with MRCKB and in the assay with MST1R were 2% and 26%, respectively.
With `CC(C)(CN)c1nc(-c2ccc(Cl)c(O)c2)c(-c2ccncc2)[nH]1.O=C(O)C(F)(F)F` [SB-477794], the “%Inh” value is 14% and 2% with MEK1 (1 µM); 20% in the assay with MEK2; 0% in the assay on MEK3; 0% and 8% in the assay on MEK4 (1 µM); 99.5% in the assay on MEK5; 0% and 100% with MEK6 (1 µM). The “%Inh” value is 25% and 51% in the assay with MELK (1 µM); 32% and 45% with MERTK (1 µM); 0% and 12% with MET (1 µM); 91.7% and 93.9% with MINK (1 µM); 26% and 0% in the assay with MKK7 (1 µM); 9% and 0% in the assay with MKNK1 (1 µM). Further, the “%Inh” value with MKNK2 (1 µM) was 9% and 0%; in the assay with MLCK (1 µM), 0% and 14%; with MLK1 (1 µM), 0% and 7%; with MLK2 (1 µM), 0% and 10%; in the assay on MLK3 (1 µM), 0% and 32%; with MRCKA (1 µM), 46% and 35%. The “%Inh” value in the assay on MRCKB (1 µM) was 76% and 72%; with MST1R (1 µM), 39% and 0%.
For `O=C1Cc2cc(Nc3nc(NCc4cccc(S(=O)(=O)C(F)(F)F)c4)ncc3C(F)(F)F)ccc2N1`, the “%Inh” value is listed as 0% in the assay with MEK1; 0% in the assay with MEK2; 15% in the assay on MEK3; 30% with MEK4; 0% in the assay with MEK5; 14% in the assay with MEK6. The “%Inh” value with MELK, in the assay with MERTK, with MET, with MINK, in the assay on MKK7 and in the assay with MKNK1 was 0% each time. The “%Inh” value in the assay with MKNK2 came out at 0%; in the assay with MLCK it was 10%; in the assay with MLK1, 0%; with MLK2, 32%; in the assay with MLK3, 3%; in the assay on MRCKA, 5%. The results for the “%Inh” value with MRCKB and with MST1R were 10% and 0%, respectively.
On to `O=C(NCCNc1ccnc(Nc2ccc(F)cc2)n1)Nc1ccccc1F` [GSK1379880], for which the “%Inh” value was 0% in the assay on MEK1; 0% with MEK2; 0% in the assay with MEK3; 26% in the assay with MEK4; 30% with MEK5; 0% in the assay on MEK6. In addition, the “%Inh” value in the assay on MELK was determined as 0%; in the assay on MERTK it was 7%; with MET it was 0%; with MINK, 0%; in the assay with MKK7 it was 0%; in the assay with MKNK1, 0%. The “%Inh” value in the assay on MKNK2 stood at 5%; in the assay on MLCK, 0%; in the assay with MLK1, 0%; in the assay with MLK2 it was 0%; with MLK3, 0%; with MRCKA, 21%. Besides, the figures for the “%Inh” value in the assay on MRCKB and in the assay with MST1R were 3% and 50%, respectively.
Turning to `O=C(c1ccc(-c2cc(-c3c[nH]nc3-c3ccccn3)ccn2)cc1)N1CCOCC1` [GW812171], the “%Inh” value with MEK1 is reported as 31%; with MEK2, 46%; in the assay on MEK3 it was 38%; in the assay on MEK4, 14%; in the assay with MEK5, 42%; with MEK6, 14%. Further, the “%Inh” value in the assay with MELK turned out to be 0%; with MERTK, 12%; with MET, 0%; in the assay on MINK, 40%; in the assay with MKK7, 24%; in the assay on MKNK1, 0%. Moreover, the “%Inh” value is on record as 0% in the assay on MKNK2; 0% in the assay with MLCK; 0% in the assay with MLK1; 34% in the assay on MLK2; 0% with MLK3; 1% in the assay with MRCKA. The “%Inh” value in the assay with MRCKB is recorded as 12%; with MST1R it was 0%.
`COc1cc2c(cc1OCCN1CCN(C)CC1)ncc1c3ccc(C#N)cc3[nH]c21`: the “%Inh” value in the assay with MEK1 amounted to 34%; with MEK2, 80%; in the assay with MEK3, 9%; in the assay with MEK4, 0%; in the assay on MEK5, 99.9%; in the assay on MEK6, 11%. In addition, the “%Inh” value with MELK was 51%; with MERTK, 0%; with MET, 0%; with MINK, 93%; in the assay on MKK7, 0%; in the assay on MKNK1 it was 99.4%. Further, the “%Inh” value worked out at 99.7% in the assay on MKNK2; 98.8% in the assay with MLCK; 0% in the assay on MLK1; 0% in the assay on MLK2; 20% with MLK3; 10% in the assay on MRCKA. Further, the “%Inh” value came to 0% in the assay with MRCKB and 7% in the assay with MST1R.
Turning to `O=C(NCCCN1CCOCC1)c1cccc(Nc2nccc(Nc3ccc(Oc4ccccc4)cc3)n2)c1` [GW663929], the “%Inh” value is 71% with MEK1; 77% in the assay on MEK2; 7% with MEK3; 21% in the assay on MEK4; 100% with MEK5; 11% in the assay with MEK6. For the same compound, the “%Inh” value in the assay with MELK is listed as 10%; with MERTK, 0%; with MET it was 0%; with MINK it was 18%; with MKK7, 0%; in the assay on MKNK1, 0%. In addition, the “%Inh” value turned out to be 29% in the assay on MKNK2; 0% in the assay on MLCK; 0% with MLK1; 0% in the assay with MLK2; 18% in the assay with MLK3; 4% in the assay with MRCKA. Further, the results for the “%Inh” value in the assay on MRCKB and in the assay on MST1R were 0% and 37%, respectively.
Regarding `O=c1cc(N2CCOCC2)nc2n(Cc3cccc(F)c3)ccn12` [GSK2297430], the “%Inh” value in the assay with MEK1 was found to be 0%; in the assay with MEK2 it was 0%; with MEK3, 0%; in the assay on MEK4 it was 0%; in the assay on MEK5 it was 31%; with MEK6, 0%. Further, the “%Inh” value with MELK is given as 18%; with MERTK, 16%; in the assay with MET it was 0%; in the assay with MINK, 0%; with MKK7 it was 0%; with MKNK1 it was 0%. For the same compound, the “%Inh” value in the assay with MKNK2 is given as 10%; in the assay with MLCK it was 0%; in the assay on MLK1 it was 2%; with MLK2, 0%; in the assay with MLK3 it was 28%; in the assay on MRCKA it was 0%. Further, the “%Inh” value is listed as 0% with MRCKB and 8% with MST1R.
On to `Cc1ccc(NC(=O)c2ccnc(N3CCN(C)CC3)c2)cc1-c1ccc(C(=O)NCC2CC2)cc1` [GW775604], for which the “%Inh” value in the assay with MEK1 came out at 3%; in the assay with MEK2 it was 25%; in the assay with MEK3, 1%; in the assay with MEK4, 0%; in the assay on MEK5, 2%; with MEK6, 11%. The “%Inh” value in the assay with MELK was 0%; in the assay with MERTK, 0%; with MET it was 0%; in the assay on MINK it was 0%; with MKK7, 0%; in the assay on MKNK1, 2%. For the same compound, the “%Inh” value in the assay with MKNK2 came out at 0%; in the assay on MLCK, 16%; with MLK1, 0%; in the assay on MLK2, 21%; in the assay with MLK3 it was 0%; with MRCKA it was 0%. The “%Inh” value in the assay with MRCKB and with MST1R was 0% in each case.

The record behind these values is paper PMC5540273 (PLoS ONE, 2017).
